In all, about 380,000 compounds went through this assay and about 1,300 (0.34%) were called active. Shown is part of a subset that was picked to be rich in actives. A number with no mark means an inactive call.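 Rule for the calls: active = drop in luminescence signal, shown as inhibition above about 50% in the replicate tests (limit read from the data, passing the limit was not always enough); inconclusive = probably only some replicates passing the limit; inactive = the rest.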

The text below walks through data of PubChem BioAssay AID720647 (Broad Institute, 2013).

For the experiment, the system named is Drosophila bursicon receptor LGR2 (rickets). Briefly: LGR2 cAMP reporter signal reduction – cell-based, HEK293, CRE-luciferase reporter, bursicon stimulation, primary screen (AID 720647).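 Note: agonist challenge used bursicon conditioned medium at about half maximal strength.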 Particulars: bursicon-stimulated, 4 h, at 9.99 µM, active compounds read high. Background: In a reporter assay the amount or activity of a reporter protein is the signal.
One may read the inhibition as the relative decrease from the control value, in per cent. As to `C[C@@H]1CN([C@@H](C)CO)C(=O)c2cc(NS(=O)(=O)c3ccccc3)ccc2O[C@H]1CN(C)S(=O)(=O)c1ccc(Cl)cc1`, the inhibition is 13.5%.

Take `O=C(CNCc1ccc(Cl)cc1)Nc1cccc(C(=O)O)c1`: the inhibition was 22.7%.

`C[C@@H]1CCCCO[C@H](CN(C)CC2CC2)[C@@H](C)CN([C@H](C)CO)C(=O)c2cc(NC(=O)Cc3ccccc3)ccc2O1`: the inhibition was 2.52%.

Consider `COC(=O)C[C@H]1CC[C@H](NC(=O)Nc2ccc(C(F)(F)F)cc2)[C@H](CO)O1`, for which the inhibition is -0.777%.

Take `Cc1ccc(S(=O)(=O)NCC[C@@H]2CC[C@@H](NC(=O)CCN3CCCCC3)[C@@H](CO)O2)cc1`: the inhibition was 3.54%.

As for `COc1ccc(-c2nc(-c3ccccc3)no2)c(OC)c1`, the inhibition is 91.2% (active).

With `CC(=O)NC(c1ccccc1)c1nc(-c2ccccc2C)cs1` (stereo not drawn), the inhibition was -19.2%.

For the compound `COc1ccc2c3c(n(C)c2c1)[C@H](CO)NCC31CCN(C(=O)Nc2ccccc2F)CC1`, the inhibition was -4.04%.

Consider `Cc1ccc(-c2cn3cc([N+](=O)[O-])ccc3n2)cc1`, for which the inhibition is 67.1% (active).

Consider `C[C@H]1CN([C@@H](C)CO)S(=O)(=O)c2ccc(C#Cc3cccc(F)c3)cc2O[C@@H]1CN(C)S(=O)(=O)c1cn(C)cn1`, for which the inhibition was 16.7%.

For the compound `C[C@H]1CN([C@@H](C)CO)C(=O)c2cccc(NC(=O)CCCCCC(=O)Nc3ccccc3N)c2O[C@H]1CN(C)C(=O)Nc1ccccc1`, the inhibition was 0.187%.

For `C=CCN1CCN(C(=O)CCCc2ccccc2)CC1`, the inhibition was 66.7% (active).

For the compound `COC(=O)c1cc(NC2c3ccccc3C(=O)N2c2ccc(Cl)cn2)cc(C(=O)OC)c1` (stereo not drawn), the inhibition was -4.93%.

Turning to `Cc1noc(C)c1NC(=O)Nc1ccc2c(c1)CC(=O)N([C@H](C)CO)C[C@@H](C)[C@@H](CN(C)S(=O)(=O)c1ccc(Cl)cc1)O2`, the inhibition was 4.84%.

In the case of `Cc1cnc(NC(=O)c2ccccn2)s1`, the inhibition is 59.5% (active).

As for `CC=Cc1ccc2n(c1=O)C[C@H]1[C@H](CO)[C@@H](C(=O)NC3CCCC3)N(Cc3cccnc3)[C@@H]21` (mixture of isomers), the inhibition was 5.27%.

Consider `COc1cccc2cc(/C(C)=N/NC(=O)c3ccco3)oc12`, for which the inhibition is -27.1%.

For the compound `O=c1c2c(nc3cc(-c4cccc(Cl)c4)[nH]n13)CCCC2`, the inhibition was 53.6% (active).

For the compound `CC(=O)Nc1cccc(C(=O)OCC(=O)c2ccc3c(c2)OCO3)c1`, the inhibition was 63.3% (active).

With `COc1ccc(-c2ccc3c(c2)[C@@H]2[C@@H](CCN2S(=O)(=O)c2ccccc2F)[C@H](CO)N3)cc1`, the inhibition was -25.5%.

For `CCN1[C@@H]2Cn3c(ccc(-c4cccc(OC)c4)c3=O)[C@H]1[C@@H](C(=O)N(C)C)[C@@H]2CO`, the inhibition was -2.29%.

In the case of `COc1ccc(-c2ccc(C3[C@@H]4CN(S(=O)(=O)c5cn(C)cn5)C[C@H]3N4)cc2)cc1` (stereo partly drawn), the inhibition is -3.69%.

As to `COc1ccc(NC(=O)Nc2ccc3c(c2)[C@@H]2C[C@@H](CC(=O)NCc4ccncc4)O[C@@H](CO)[C@@H]2O3)cc1`, the inhibition is 6.93%.

`N#C[C@@H]1[C@H](c2ccc(C#CC3CCCCC3)cc2)[C@@H](CO)N1S(=O)(=O)c1ccccc1`: the inhibition is 61.9% (active).

Regarding `CCOC(=O)C(=O)C1C(=O)Nc2ccccc21` (stereo not drawn), the inhibition is -14.6%.

Consider `COc1ccc(S(=O)(=O)N(C)C[C@@H]2OCCCC[C@@H](C)Oc3ccc(N(C)C)cc3C(=O)N([C@@H](C)CO)C[C@@H]2C)cc1`, for which the inhibition was -3.31%.

Consider `CC(C)NC(=O)N(C)C[C@@H]1OCCCC[C@@H](C)Oc2ccc(NC(=O)CCCN(C)C)cc2C(=O)N([C@@H](C)CO)C[C@@H]1C`, for which the inhibition was 0.91%.

For the compound `COc1ccc2c3c([nH]c2c1)[C@H](CO)N(Cc1ccccc1Cl)CC31CN(C(=O)C2CC2)C1`, the inhibition was 6.3%.

For the compound `CCOC(=O)C1=C(C)c2ccccc2OC1C(=O)OCC` (stereo not drawn), the inhibition is -7.81%.

With `O=[N+]([O-])c1ccc(NS(=O)(=O)c2ccccc2)c(Cl)c1`, the inhibition is -13%.

With `CCS(=O)(=O)N1CC2(C1)CN(S(=O)(=O)c1ccccc1)[C@H](CO)c1c2c2ccc(OC)cc2n1C`, the inhibition was -11.1%.

With `N#CCCN(C(=O)COC(=O)c1ccc2c(c1)OCCO2)c1ccccc1`, the inhibition is 4.75%.

As for `COCCNC(=O)C[C@H]1CC[C@H]2[C@H](COc3ccc(NC(=O)C4CCOCC4)cc3C(=O)N2C)O1`, the inhibition was -14%.

`C[C@H](CO)N1C[C@H](C)[C@H](CN(C)C(=O)Nc2ccc(F)cc2)Oc2ccc(NC(=O)Cc3cn(C)c4ccccc34)cc2CC1=O`: the inhibition is 10.8%.

On to `CC(=O)Nc1ccc(-c2csc(NC(=O)Nc3ccccc3)n2)cc1`, for which the inhibition is 94.1% (active).

For `Cc1cc(C(=O)CSc2nc(N)cc(=O)[nH]2)c(C)n1-c1cccc(F)c1`, the inhibition was 1.57%.

With `C[C@@H]1CN([C@@H](C)CO)C(=O)c2cc(C3=CCCC3)cnc2O[C@H]1CN(C)C(=O)c1ccccn1`, the inhibition is -11.6%.

In the case of `Cc1c(C(=O)NCCN(C)C)oc2ccc(S(=O)(=O)N3CCCC3)cc12`, the inhibition was -6.68%.

As for `CCC(=O)N1CC[C@H]2[C@@H]1c1cc(-c3ccc(C#N)cc3)ccc1N(C)[C@H]2CO`, the inhibition was -10.9%.

Turning to `C/C(=N/OC(=O)c1cccc(C(F)(F)F)c1)c1cnccn1`, the inhibition is 16.7%.

On to `CS(=O)(=O)N1[C@H](C#N)[C@H](c2ccc(C#CC3CCCC3)cc2)[C@H]1CO`, for which the inhibition was -37.6%.

For the compound `COc1ccc2c3c([nH]c2c1)[C@@H](CO)N(C)CC31CCN(S(=O)(=O)c2ccc(C)cc2)CC1`, the inhibition was 0.296%.

With `CCCNC(=O)N1[C@H](C#N)[C@@H](c2ccccc2C2=CCCCC2)[C@@H]1CO`, the inhibition is 8.2%.

On to `CSc1ncnc2c1ncn2CC(=O)C1CCC2C3CCC4=CC(=O)CCC4(C)C3CCC12C` (stereo not drawn), for which the inhibition is 89.8% (active).

Regarding `COc1ccc(-c2csc(Nc3ccccn3)n2)cc1`, the inhibition was 78.5% (active).

On to `CCOC(=O)/C=C/c1ccccc1O`, for which the inhibition is -29.5%.

Regarding `O=C(C[C@H]1CC[C@H]2[C@@H](COC[C@@H](O)CN2Cc2ccccc2)O1)N[C@@H]1CCN(Cc2ccccc2)C1`, the inhibition is 1.95%.

Take `O=C(Nc1ccccc1F)N1CC(=O)N2[C@H](C1)[C@H](c1ccc(C#Cc3ccc(F)cc3)cc1)[C@@H]2CO`: the inhibition is 5.08%.

As to `CCOc1cc(C(=O)OCC(=O)Nc2cccc(C)c2)ccc1OCC(=O)N1CCOCC1`, the inhibition is 16.2%.

With `c1c2c(cc3sc(N4CCCCC4)nc13)OCCO2`, the inhibition is 85.3% (active).

Turning to `CCc1ccc2oc(-c3ccc(N)cc3)nc2c1`, the inhibition was 75.2% (active).

For `C[C@@H]1CN([C@H](C)CO)C(=O)c2cc(-c3ccccc3)cnc2O[C@H]1CN(C)C(=O)NC1CCCC1`, the inhibition was 9.83%.

With `CCC(=O)N1CC(=O)N2[C@@H](CO)[C@H](c3ccc(C#CC4CCCC4)cc3)[C@@H]2C1`, the inhibition is -13.8%.

For `CCC(=O)N(C)C[C@@H]1Oc2cc(-c3ccc(C#N)cc3)ccc2S(=O)(=O)N([C@@H](C)CO)C[C@@H]1C`, the inhibition is -4.05%.

In the case of `CCCNC(=O)[C@H]1[C@H](CO)[C@H]2Cn3c(ccc(-c4cccc(F)c4)c3=O)[C@@H]1N2C(=O)CC`, the inhibition is 4.62%.

As for `CCOc1ccc(NCCC(=O)c2ccc3c(c2)OCO3)cc1`, the inhibition is -15.9%.

Regarding `O=C(Nc1cccc(F)c1)N1CC(=O)N2[C@H](CO)[C@H](c3ccc(C#CC4CC4)cc3)[C@@H]2C1`, the inhibition is 8.66%.

As for `C/C(=N/OC(=O)c1c(-c2c(F)cccc2Cl)noc1C)c1cnccn1`, the inhibition is 32.3%.

As to `N[C@@H](Cc1ccccc1)C(=O)N1CCOCC1`, the inhibition is -3.78%.

Turning to `O=C(NCCc1ccc(C(F)(F)F)cc1)c1ccc2c(c1)OCO2`, the inhibition was -2.8%.

On to `CS(=O)(=O)N1[C@@H](C#N)[C@H](c2ccc(C#CC3CCCCC3)cc2)[C@@H]1CO`, for which the inhibition was -5.08%.

Regarding `Cc1ccc(C(=O)O/N=C(\N)c2ccccn2)cc1Cl`, the inhibition was 88.8% (active).

In the case of `Cc1ccnc(N2C(=O)c3ccccc3C2Nc2ccc3c(c2)OCCO3)c1` (stereo not drawn), the inhibition is 66.5% (active).

On to `C[C@@H]1CN([C@@H](C)CO)S(=O)(=O)c2ccc(-c3ccc(C#N)cc3)cc2O[C@H]1CN(C)Cc1ccccn1`, for which the inhibition was 12.2%.

As to `CCc1nc2cccnc2n1-c1ccc(C(=O)O)cc1`, the inhibition was -11.5%.

Turning to `CC12CCC(=O)C=C1CCC1C2C(O)CC2(C)C1CCC2(O)C(O)CO` (stereo not drawn), the inhibition was -20.1%.

Take `O=C(NC1=CC(=O)c2ccccc2C1=O)c1ccccc1`: the inhibition is 61.4% (active).

As to `Cc1noc(C)c1NC(=O)Nc1ccc2c(c1)C(=O)N([C@@H](C)CO)C[C@@H](C)[C@H](CN(C)Cc1ccc(C(F)(F)F)cc1)O2`, the inhibition was -7.29%.

For the compound `Cn1cnc(C(F)(F)F)c1-c1ccc([N+](=O)[O-])cc1`, the inhibition was -7.43%.

As to `Cc1csc(OCC(=O)Nc2ccc(C)c(C)c2)n1`, the inhibition is 0.863%.

On to `CCCC#Cc1cnc2c(c1)C(=O)N([C@H](C)CO)C[C@H](C)[C@@H](CN(C)S(=O)(=O)c1ccccc1)O2`, for which the inhibition is -10.8%.

As to `Cc1ccc(NC(=O)C2CCCN2C(=O)OCc2ccccc2)cc1C` (stereo not drawn), the inhibition was 1.81%.

On to `CNC[C@@H]1Oc2ccc(NC(=O)Nc3ccc4c(c3)OCO4)cc2C(=O)N([C@H](C)CO)C[C@@H]1C`, for which the inhibition is -5.83%.

For the compound `Cc1noc(C)c1S(=O)(=O)N(C)C[C@@H]1OCCCC[C@@H](C)Oc2ccc(NC(=O)c3ccccc3)cc2C(=O)N([C@@H](C)CO)C[C@@H]1C`, the inhibition was 12.5%.

Take `CC(C)C(=O)NC(NC(=S)NC1CCS(=O)(=O)C1)C(Cl)(Cl)Cl` (stereo not drawn): the inhibition was -0.282%.

Regarding `C[C@@H]1CN([C@@H](C)CO)C(=O)c2cc(NS(=O)(=O)c3ccccc3)ccc2O[C@H]1CN(C)CC1CCCCC1`, the inhibition is -4.25%.

On to `C[C@H]1CN([C@@H](C)CO)C(=O)CCCn2nncc2CO[C@@H]1CN(C)S(=O)(=O)c1ccccc1C#N`, for which the inhibition is -2.41%.

Turning to `C[C@H](CO)N1C[C@H](C)[C@H](CN(C)CC2CC2)OCCCC[C@H](C)Oc2ccc(NC(=O)c3ccncc3)cc2C1=O`, the inhibition is -8.96%.
